Inconclusive results are not listed. Calls of active or inactive are those of the source. Calls follow the shape of the dose curve; as a rule, active = well fitted inhibition curve with a large enough effect; inconclusive = small, poorly fitted or top-dose-only effect; inactive = flat fitted curve, though single readings scatter. Square brackets hold non-standard residues; d marks the D form. Peptide text beside a SMILES is read from it. * marks the point of attachment. Dolaproine = CO[C@@H]([C@@H]1CCCN1)[C@@H](C)C(=O)O; Dil = CC[C@H](C)[C@H](NC)[C@@H](CC(=O)O)OC; NMe2Val = CC(C)[C@@H](C(=O)*)N(C)C; X1 = C[C@@H](N*)[C@@H](O)c1ccccc1; NMeV = CN[C@H](C(=O)O)C(C)C

Drawing on PubChem BioAssay AID2061304 (National Center for Advancing Translational Sciences (NCATS), 2025), this text covers Potency for twelve compounds.

This assay in a line: Identification of antibody-drug conjugate (ADC) payloads which are substrates of ATP-binding cassette drug efflux transporters: ABCB1-HeLa-KB-8-5-11 cell line. Particulars: KB-8-5-11 (P-gp overexpressing HeLa) viability, CellTiter-Glo, 48 h. The text has this:
Antibody-drug conjugates (ADCs) feature an antibody recognizing a specific protein joined to a potent toxic payload. Numerous antibody-drug conjugates have received FDA approval; however, clinical resistance arises. Resistance mechanisms include decreased expression or mutation of the antibody target, impaired payload release, or increased expression of ATP-binding cassette (ABC) efflux transporters associated with multidrug resistance. We therefore sought to characterize the interaction of ABC multidrug transporters with ADC payloads. We performed a high-throughput screen with 27 common ADC payloads using cells lines expressing ABC transporters P-glycoprotein (P-gp, encoded by ABCB1) or ABCG2 (encoded by ABCG2). Confirmatory assays were also performed using cells transfected to express P-gp, ABCG2, or MRP1 (encoded by ABCC1). Several commonly used ADC payloads were substrates of P-gp, including calicheamicin gamma1, monomethyl auristatin E, DM1, and DM4. All the pyrrolobenzodiazepines tested - SJG136, SGD-1882, SG2057, and SG3199 - were substrates of P-gp, ABCG2, and MRP1. […] These findings highlight the risk of transporter-mediated resistance with certain ADC payloads and underscore the importance of selecting payloads that evade ABC transporter recognition in future ADC development.
HEK-293 cells were transfected with empty vector (pcDNA) or vector containing the human ABCB1 (MDR-19), ABCG2 (R-5), or ABCC1 gene (MRP1) and were maintained in EMEM with 2 mg/mL G418 added to maintain transporter expression. The HeLa derivative KB-3-1 and the P-gp overexpressing KB-8-5-11 subline were maintained in DMEM; KB-8-5-11 additionally received 100 ng/mL colchicine. H460 parental cells were obtained from the Division of Cancer Treatment and Diagnosis Tumor Repository, National Cancer Institute at Frederick, MD and were cultured in RPMI. The ABCG2 expressing subline H460 MX20 was generated by selecting H460 cells in 20 nM mitoxantrone. Media in all cases was supplemented with 10% FBS and 1% penicillin-streptomycin. We explored 27 common ADC payloads, in two orthogonal, paired cell line sets-a drug selected and transfected set for each transporter--to identify substrates of the ABC transporters P-gp and ABCG2. Compounds were sourced from Levena Biopharma (San Diego, CA), Selleck Chem (Houston, TX), ChemieTek (Indianapolis, IN), or Microsource Discovery Systems (Gaylordsville, CT). Screening was performed as previously described. Briefly, cells were plated at a density of 500 cells/well in 1536 well plates with compounds added using a 1536-head pin tool (Kalypsys, San Diego CA). Cells were incubated with cytotoxic drugs and processed with CellTiter Glo reagent (Promega, Madison, WI) to determine viability after 48 hours. P-gp substrates were identified by comparing compound activity between paired sets of low-expressing (sensitive) and over-expressing (resistant) cell lines.
Background: In ATP-based viability assays light output follows the ATP content of the culture.
`CC[C@H](C)[C@@H]1NC(=O)CNC(=O)[C@H]2Cc3c([nH]c4cc(O)ccc34)S(=O)C[C@H](NC(=O)CNC1=O)C(=O)N[C@@H](CC(N)=O)C(=O)N1C[C@H](O)C[C@H]1C(=O)N[C@@H]([C@@H](C)[C@@H](O)CO)C(=O)N2` (some centres not stated): the Potency was 4.72 µM (active).
The result for `CC[C@H](C)[C@@H]([C@@H](CC(=O)N1CCC[C@H]1[C@H](OC)[C@@H](C)C(=O)N[C@H](C)[C@@H](O)c1ccccc1)OC)N(C)C(=O)[C@@H](NC(=O)[C@@H](NC)C(C)C)C(C)C` (H-[NMeV]V[Dil][Dolaproine]-X1) reads 0.211 µM (active); that for `CC[C@H](C)[C@@H]([C@@H](CC(=O)N1CCC[C@H]1[C@H](OC)[C@@H](C)C(=O)N[C@@H](Cc1ccccc1)C(=O)O)OC)N(C)C(=O)[C@@H](NC(=O)[C@H](C(C)C)N(C)C)C(C)C` (NMe2Val-V[Dil][Dolaproine]F-OH), 0.265 µM (active); that for `COc1cc2cc(c1Cl)N(C)C(=O)C[C@H](OC(=O)[C@H](C)N(C)C(=O)CCS)[C@]1(C)OC1[C@H](C)C1C[C@@](O)(NC(=O)O1)[C@H](OC)/C=C/C=C(\C)C2` (some centres not stated), 0.106 µM (active).
With `COc1cc2cc(c1Cl)N(C)C(=O)C[C@H](OC(=O)C(C)C)[C@]1(C)O[C@H]1[C@H](C)[C@@H]1C[C@@](O)(NC(=O)O1)[C@H](OC)C=CC=C(C)C2`, the Potency is 0.0047 µM (active).
On to `CC[C@H](C)[C@H](NC(=O)[C@H]1CCCCN1C)C(=O)N(C)[C@H](C[C@@H](OC(C)=O)c1nc(C(=O)N[C@@H](Cc2ccccc2)C[C@H](C)C(=O)O)cs1)C(C)C`, for which the Potency was 0.0106 µM (active).
In the case of `CC[C@H](C)[C@H](NC(=O)[C@H]1CCCCN1C)C(=O)N(C)[C@H](C[C@@H](OC(C)=O)c1nc(C(=O)O)cs1)C(C)C` it was 4.2 µM (active); in that of `CC[C@H](C)[C@@H]([C@@H](CC(=O)N1CCC[C@H]1[C@H](OC)[C@@H](C)C(=O)N[C@H](C)[C@@H](O)c1ccccc1)OC)N(C)C(=O)[C@@H](NC(=O)[C@H](C(C)C)N(C)C)C(C)C`, 0.0529 µM (active).
`COc1cccc2c1C(=O)c1c(O)c3c(c(O)c1C2=O)C[C@@](O)(C(=O)CO)CC3OC1CC(N2CCOC(OC)C2)C(O)C(C)O1` (some centres not stated): the Potency is 0.0133 µM (active).
With `COc1cc2cc(C(=O)N3C[C@@H](CCl)c4c3cc(O)c3ccccc43)[nH]c2c(OC)c1OC`, the Potency is 0.0013 µM (active).
With `CC[C@@]1(O)C(=O)OCc2c1cc1n(c2=O)Cc2cc3ccccc3nc2-1`, the Potency is 0.334 µM (active).
On to `COc1cc2cc(c1Cl)N(C)C(=O)C[C@H](OC(=O)[C@H](C)N(C)C(=O)CCC(C)(C)S)[C@]1(C)OC1[C@H](C)C1C[C@@](O)(NC(=O)O1)[C@H](OC)/C=C/C=C(\C)C2` (some centres not stated), for which the Potency was 0.0265 µM (active).
